Molecules are shown by their SMILES. Unmarked numbers belong to inactive results. Records with an inconclusive call do not appear. Active and inactive are the calls of the source. Unless noted, calls follow the shape of the dose curve; as a rule, active = well fitted curve in the direction sought with a large enough effect in the repeat runs; inconclusive = weak or mixed curves; inactive = no such curve, though single readings can be large; an effect the other way counts as inactive or inconclusive.

The record followed here is PubChem BioAssay (Tox21).

A short description of assay [1]: Human pregnane X receptor (PXR) small molecule agonists, qHTS cell viability counter screen (AID 1346977). Also: nearly all actives have a fitted effect of over 50% in size. Also: potency is read from the fitted curve at half-maximal effect. A digest of the protocol: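 HepG2 cells stably carrying the PXR-Luc reporter are cultured with 5% charcoal-stripped FBS and treated with compounds for 24hr. CellTiter-Fluor is added at 23hr and fluorescence is read after 1hr.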
(In qHTS, concentration-response curves come from the screen itself.)

A short description of assay [2]: Caspase-3/7 induction in HepG2 cells by small molecules, qHTS assay (AID 1346978). Also: nearly all actives have a fitted effect of over 15% in size. Also: potency is read from the fitted curve at half-maximal effect. In a few lines:
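Wild-type HepG2 cells, 2,000/well, settled 5 hr at 37 C and 5% CO2, then compound-treated for 17 hr; caspase-3/7 activity read by luminescent Caspase-Glo 3/7 after 30 min at room temperature.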

The nature of assay [3]: Caspase-3/7 induction in CHO-K1 cells by small molecules, qHTS cell viability counter screen (AID 1346979). Also: nearly all actives have a fitted effect of over 35% in size. Also: potency is read from the fitted curve at half-maximal effect. In a few lines:
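Seeding: 1,500 CHO-K1 cells/well. Rest: 5hr, 37C. Treatment: compounds in DMSO, 16hr. Read: CellTiter-Fluor, 1hr, fluorescence.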

The nature of assay [4]: Caspase-3/7 induction in CHO-K1 cells by small molecules, qHTS assay (AID 1346980). Also: nearly all actives have a fitted effect of over 15% in size. Also: potency is read from the fitted curve at half-maximal effect. A digest of the protocol:
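Wild-type CHO-K1 cells exposed to compounds for 17hr at 37 C, 5% CO2. Caspase-3/7 activity then measured by Caspase-Glo 3/7 luminescence after 30min at room temperature.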

Assay [5] can be described thus: Caspase-3/7 induction in HepG2 cells by small molecules, qHTS cell viability counter screen (AID 1346981). Also: nearly all actives have a fitted effect of over 30% in size. Also: potency is read from the fitted curve at half-maximal effect. In a few lines: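 Steps: seed 2,000 HepG2 cells per well; incubate 5 hr at 37 C; pin-add compounds in DMSO; incubate 16 hr; add CellTiter-Fluor; after 1 hr at 37 C and 5% CO2, read fluorescence.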
Assay [6] addresses Nuclear receptor subfamily 1 group I member 2 (Homo sapiens) (UniProt O75469). The assay can be described thus: Human pregnane X receptor (PXR) small molecule agonists, qHTS assay (AID 1346982). Also: nearly all actives have a fitted effect of over 35% in size. Also: potency is read from the fitted curve at half-maximal effect. A digest of the protocol: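 Agonist mode qHTS: PXR-Luc HepG2 cells plated 5 hr before DMSO-dissolved compounds were pinned in, cultured 24 hr at 37 C, 5% CO2; ONE-Glo luminescence readout.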

Assay [7] deals with Acetylcholinesterase (Homo sapiens) (UniProt P22303). The experiment in a line: Acetylcholinesterase (AChE) small molecule antagonists: colormetric cell-based qHTS assay (AID 1347395; calls by dose curve; also: nearly all actives have a fitted effect of over 30% in size). In a few lines: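 Quantitative HTS in attached SH-SY5Y cells: 30 min compound exposure, then 90 min with acetylthiocholine and DTNB at 37 C; colour from thiocholine reports AChE activity.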
The target is the same in assay [8]. The assay can be described thus: Acetylcholinesterase (AChE) small molecule antagonists: enzyme-based qHTS assay (AID 1347397; calls by dose curve; also: nearly all actives have a fitted effect of over 55% in size). Conditions: Potency: AChE enzyme activity inhibition. In a few lines: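 Recombinant human AChE (50 mU/mL) preincubated with compound 30 min at room temperature; acetylthiocholine plus DTNB then added, and thiocholine formation read colorimetrically after 10 min at room temperature. DMSO served as vehicle control.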

For assay [9] the target is unchanged. The experiment in a line: Acetylcholinesterase (AChE) small molecule antagonists: fluorescence cell-based qHTS assay (AID 1347398; calls by dose curve; also: nearly all actives have a fitted effect of over 50% in size). The following applies: Potency: AChE activity. In a few lines: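 SH-SY5Y cells (2000/well), attached overnight, incubated with compound 30 min at 37 C. Acetylthiocholine plus Thiolite Green then added for 40 min at room temperature. Thiocholine fluorescence (Ex/Em 490/520 nm) reports cellular AChE activity.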

For assay [10] the target is unchanged. The assay can be described thus: Acetylcholinesterase (AChE) small molecule antagonists: enzyme-based qHTS assay with human liver microsomes (AID 1347399; calls by dose curve; also: nearly all actives have a fitted effect of over 60% in size). Conditions: Potency: qHTS inhibition. A digest of the protocol: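 Recombinant human AChE (50 mU/mL in the enzyme mix) and human liver microsomes (0.25 mg/mL final) were preincubated with compound and NADPH (0.25 mg/mL final) for 30 min at 37 C. Acetylthiocholine/DTNB was then added; thiocholine was read colorimetrically after 10 min at room temperature.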

For assay [11], the target named is Cytochrome P450 2D6 (Homo sapiens) (UniProt P10635). The assay can be described thus: Cytochrome P450 Family 2 Subfamily D Member 6 (CYP2D6) small molecule antagonists: luciferase reporter qHTS assay (AID 1671196). Also: nearly all actives have a fitted effect of over 50% in size. Also: potency is read from the fitted curve at half-maximal effect. In a few lines: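 P450-Glo format: CYP2D6 converts a proluciferin substrate to luciferin in an NADPH-driven reaction lasting 1 h at room temperature. Light output, proportional to CYP2D6 activity, reflects interference by test chemicals.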
A general note: Reporter assays use an easily measured gene product as a stand-in for the process of interest.

Assay [12] has as its target Cytochrome P450 2C19 (Homo sapiens) (UniProt P33261). The experiment in a line: Cytochrome P450 Family 2 Subfamily C Member 19 (CYP2C19) small molecule antagonists: luciferase reporter qHTS assay (AID 1671197). Also: nearly all actives have a fitted effect of over 65% in size. Also: potency is read from the fitted curve at half-maximal effect. A digest of the protocol: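 Light output is proportional to CYP2C19 activity: proluciferin substrate is converted to luciferin, then detected by a luciferin detection reagent that also stops the 1 h, 37C NADPH-driven reaction. Ketoconazole serves as positive control.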

Assay [13] deals with Cytochrome P450 2C9 (Homo sapiens) (UniProt P11712). The experiment in a line: Cytochrome P450 Family 2 Subfamily C Member 9 (CYP2C9) small molecule antagonists: luciferase reporter qHTS assay (AID 1671198). Also: nearly all actives have a fitted effect of over 50% in size. Also: potency is read from the fitted curve at half-maximal effect. A digest of the protocol:
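P450-Glo proluciferin substrate with CYP2C9 enzyme; 10 min RT preincubation, then NADPH regeneration 1 h at 37C; luciferin detection reagent 20 min RT, luminescence in relative luminescence units.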

Assay [14] deals with Cytochrome P450 1A2 (Homo sapiens) (UniProt P05177). The experiment in a line: Cytochrome P450 Family 1 Subfamily A Member 2 (CYP1A2) small molecule antagonists: luciferase reporter qHTS assay (AID 1671199). Also: nearly all actives have a fitted effect of over 50% in size. Also: potency is read from the fitted curve at half-maximal effect. A digest of the protocol:
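Inhibition of CYP1A2 conversion of proluciferin to luciferin, detected by luminescence. Reaction run 1 h at room temperature with NADPH regeneration after brief compound preincubation.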

For assay [15], the target named is Cytochrome P450 3A4 (Homo sapiens) (UniProt P08684). The assay can be described thus: Cytochrome P450 Family 3 Subfamily A Member 4 (CYP3A4) small molecule antagonists: luciferase reporter qHTS assay (AID 1671201). Also: nearly all actives have a fitted effect of over 50% in size. Also: potency is read from the fitted curve at half-maximal effect. A digest of the protocol:
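Enzyme and proluciferin substrate are mixed with test chemicals for 10 min, then NADPH regeneration system drives turnover for 1 h at room temperature. A detection reagent halts the reaction; luminescence after 20 min gives relative activity.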

Assay [16] concerns the target Nuclear receptor subfamily 1 group I member 2 (Rattus norvegicus) (UniProt Q9R1A7). The assay can be described thus: Rat pregnane X receptor (rPXR) activation by small molecules, qHTS assay (AID 1346983). Also: nearly all actives have a fitted effect of over 20% in size. The following applies: rPXR luciferase reporter cells, One-Glo luminescence, 24 h; max activation: stronger effect = higher value. In a few lines: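 Cell-based rPXR activation assay: rPXR cells, 2,000 per well, rested 5hr at 37 C, then exposed to compounds in DMSO for 24 hr at 37 C. Luciferase activity read by One-Glo luminescence after 30 min at room temperature.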

Assay [17] deals with Nuclear receptor subfamily 1 group I member 2 (Homo sapiens) (UniProt O75469). The experiment in a line: CYP3A4 induction through human pregnane X receptor (PXR) by small molecules, qHTS assay (AID 1346984). Also: nearly all actives have a fitted effect of over 40% in size. A digest of the protocol: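 Steps: seed DPX-2 cells, 5 hr at 37C; pin-transfer compounds; 24 hr at 37C; add Luciferin-IPA (3uM final), 3 hr at 37C; add One-Glo, 30 min RT; read luminescence.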

For assay [18] the target is unchanged. The experiment in a line: Human pregnane X receptor (PXR) activation by small molecules, qHTS assay (AID 1346985). Also: nearly all actives have a fitted effect of over 40% in size. A digest of the protocol:
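DPX-2 cells (HepG2 co-transfected with a PXR response element and a CYP3A4-promoter luciferase construct) were seeded at 2,000 per well, rested 5 hr at 37C, then exposed to DMSO-dissolved compounds for 24 hr. Activation was read as luciferase luminescence.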

Assay [19] deals with Voltage-gated inwardly rectifying potassium channel KCNH2 (Homo sapiens) (UniProt Q12809). The experiment in a line: Human Ether-a-go-go-Related Gene (hERG) channel small molecule antagonists: fluorescence cell-based qHTS assay (AID 1671200). Also: nearly all actives have a fitted effect of over 50% in size. Also: potency is read from the fitted curve at half-maximal effect. In a few lines: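 First, 1000 cells per well are seeded and cultured overnight at 37 C. Next, FluxOR II dye is loaded for 1 h at room temperature, protected from light. After 10 more minutes, stimulus is added and fluorescence is read.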
% is scaled to controls: 0 for no effect and ±100 for the full control effect.

Cytochrome P450 1A2 (Homo sapiens), sequence (P05177 whole entry, looked up): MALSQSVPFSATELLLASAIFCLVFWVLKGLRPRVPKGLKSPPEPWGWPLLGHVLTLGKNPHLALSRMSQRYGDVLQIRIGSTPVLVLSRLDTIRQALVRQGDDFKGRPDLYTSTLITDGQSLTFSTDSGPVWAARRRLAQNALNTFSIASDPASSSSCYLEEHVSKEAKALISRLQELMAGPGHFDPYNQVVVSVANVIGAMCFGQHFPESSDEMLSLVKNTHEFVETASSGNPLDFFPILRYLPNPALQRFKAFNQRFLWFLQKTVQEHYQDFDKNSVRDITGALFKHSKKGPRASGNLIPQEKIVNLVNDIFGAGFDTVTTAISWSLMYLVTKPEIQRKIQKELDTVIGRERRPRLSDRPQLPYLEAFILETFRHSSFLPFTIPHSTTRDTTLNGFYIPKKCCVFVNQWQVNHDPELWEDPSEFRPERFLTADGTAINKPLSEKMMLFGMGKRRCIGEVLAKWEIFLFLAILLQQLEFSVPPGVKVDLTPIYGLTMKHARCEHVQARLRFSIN
Cytochrome P450 3A4 (Homo sapiens), sequence (P08684 whole entry, looked up): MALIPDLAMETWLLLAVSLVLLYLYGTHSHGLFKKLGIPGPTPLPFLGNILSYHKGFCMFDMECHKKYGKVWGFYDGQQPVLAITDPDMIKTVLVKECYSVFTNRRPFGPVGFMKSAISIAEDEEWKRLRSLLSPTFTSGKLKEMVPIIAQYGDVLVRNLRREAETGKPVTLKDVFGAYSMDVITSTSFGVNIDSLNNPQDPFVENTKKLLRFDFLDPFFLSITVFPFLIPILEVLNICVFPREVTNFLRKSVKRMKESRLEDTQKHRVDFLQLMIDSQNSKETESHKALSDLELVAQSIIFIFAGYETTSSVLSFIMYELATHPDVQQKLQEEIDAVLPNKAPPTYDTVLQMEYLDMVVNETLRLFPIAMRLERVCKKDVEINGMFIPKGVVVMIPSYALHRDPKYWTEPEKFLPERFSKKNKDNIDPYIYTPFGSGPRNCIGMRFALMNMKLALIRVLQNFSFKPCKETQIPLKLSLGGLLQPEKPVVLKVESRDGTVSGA
Nuclear receptor subfamily 1 group I member 2 (Homo sapiens), sequence (O75469 whole entry, looked up): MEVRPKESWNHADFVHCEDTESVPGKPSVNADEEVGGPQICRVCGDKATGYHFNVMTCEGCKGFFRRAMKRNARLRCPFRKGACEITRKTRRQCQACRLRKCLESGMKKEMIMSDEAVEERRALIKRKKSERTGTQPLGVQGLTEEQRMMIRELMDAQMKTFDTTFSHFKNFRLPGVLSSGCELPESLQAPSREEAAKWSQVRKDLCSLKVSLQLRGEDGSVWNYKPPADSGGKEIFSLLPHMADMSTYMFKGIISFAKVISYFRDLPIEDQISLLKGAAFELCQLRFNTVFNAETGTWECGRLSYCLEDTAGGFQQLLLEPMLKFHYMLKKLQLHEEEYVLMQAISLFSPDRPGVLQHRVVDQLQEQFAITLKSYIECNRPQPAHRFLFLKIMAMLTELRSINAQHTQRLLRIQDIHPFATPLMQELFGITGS
Voltage-gated inwardly rectifying potassium channel KCNH2 (Homo sapiens), sequence (Q12809 whole entry, looked up): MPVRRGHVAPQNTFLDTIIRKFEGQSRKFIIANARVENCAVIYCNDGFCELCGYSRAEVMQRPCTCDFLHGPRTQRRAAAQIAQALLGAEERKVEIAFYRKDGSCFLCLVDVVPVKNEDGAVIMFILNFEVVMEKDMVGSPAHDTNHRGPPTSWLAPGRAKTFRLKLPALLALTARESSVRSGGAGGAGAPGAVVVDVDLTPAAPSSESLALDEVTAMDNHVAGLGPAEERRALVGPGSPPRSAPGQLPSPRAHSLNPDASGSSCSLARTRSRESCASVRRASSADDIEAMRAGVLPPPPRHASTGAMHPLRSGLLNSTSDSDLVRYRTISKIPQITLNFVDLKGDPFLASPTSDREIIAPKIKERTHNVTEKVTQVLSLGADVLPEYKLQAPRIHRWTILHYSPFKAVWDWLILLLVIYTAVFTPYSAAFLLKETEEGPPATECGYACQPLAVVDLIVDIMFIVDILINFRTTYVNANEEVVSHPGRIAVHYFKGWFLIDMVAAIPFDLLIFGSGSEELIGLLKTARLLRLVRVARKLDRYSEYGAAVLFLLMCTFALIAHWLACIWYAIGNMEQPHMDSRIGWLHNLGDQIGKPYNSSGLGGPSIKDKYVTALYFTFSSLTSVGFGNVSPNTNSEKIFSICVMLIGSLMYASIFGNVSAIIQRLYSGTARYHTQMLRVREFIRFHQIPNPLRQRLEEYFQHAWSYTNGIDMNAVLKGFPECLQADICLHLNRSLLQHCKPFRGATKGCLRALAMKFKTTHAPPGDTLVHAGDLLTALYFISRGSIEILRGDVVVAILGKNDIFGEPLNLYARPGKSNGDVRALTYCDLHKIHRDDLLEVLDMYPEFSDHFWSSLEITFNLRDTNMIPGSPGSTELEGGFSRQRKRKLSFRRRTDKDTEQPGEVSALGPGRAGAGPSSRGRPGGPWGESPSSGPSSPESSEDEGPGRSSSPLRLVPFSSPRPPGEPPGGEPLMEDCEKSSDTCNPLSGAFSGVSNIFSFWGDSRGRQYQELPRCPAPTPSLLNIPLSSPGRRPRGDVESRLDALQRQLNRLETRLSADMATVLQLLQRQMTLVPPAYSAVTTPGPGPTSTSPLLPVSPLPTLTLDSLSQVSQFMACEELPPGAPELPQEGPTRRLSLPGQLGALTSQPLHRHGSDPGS
Cytochrome P450 2C19 (Homo sapiens), sequence (P33261 whole entry, looked up): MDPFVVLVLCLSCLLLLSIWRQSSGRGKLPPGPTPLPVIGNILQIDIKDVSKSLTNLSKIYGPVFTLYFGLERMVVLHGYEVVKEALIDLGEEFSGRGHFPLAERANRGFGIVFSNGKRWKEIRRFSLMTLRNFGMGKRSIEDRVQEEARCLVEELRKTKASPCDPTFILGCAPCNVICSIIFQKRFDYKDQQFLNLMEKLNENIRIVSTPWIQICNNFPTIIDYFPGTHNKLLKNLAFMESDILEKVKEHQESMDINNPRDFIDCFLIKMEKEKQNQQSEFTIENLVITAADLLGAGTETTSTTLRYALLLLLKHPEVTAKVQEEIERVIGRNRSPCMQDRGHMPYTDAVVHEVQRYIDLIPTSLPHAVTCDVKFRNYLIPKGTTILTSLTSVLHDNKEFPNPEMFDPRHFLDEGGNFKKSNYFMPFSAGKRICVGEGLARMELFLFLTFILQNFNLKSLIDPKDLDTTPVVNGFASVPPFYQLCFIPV
Acetylcholinesterase (Homo sapiens), sequence (P22303 whole entry, looked up): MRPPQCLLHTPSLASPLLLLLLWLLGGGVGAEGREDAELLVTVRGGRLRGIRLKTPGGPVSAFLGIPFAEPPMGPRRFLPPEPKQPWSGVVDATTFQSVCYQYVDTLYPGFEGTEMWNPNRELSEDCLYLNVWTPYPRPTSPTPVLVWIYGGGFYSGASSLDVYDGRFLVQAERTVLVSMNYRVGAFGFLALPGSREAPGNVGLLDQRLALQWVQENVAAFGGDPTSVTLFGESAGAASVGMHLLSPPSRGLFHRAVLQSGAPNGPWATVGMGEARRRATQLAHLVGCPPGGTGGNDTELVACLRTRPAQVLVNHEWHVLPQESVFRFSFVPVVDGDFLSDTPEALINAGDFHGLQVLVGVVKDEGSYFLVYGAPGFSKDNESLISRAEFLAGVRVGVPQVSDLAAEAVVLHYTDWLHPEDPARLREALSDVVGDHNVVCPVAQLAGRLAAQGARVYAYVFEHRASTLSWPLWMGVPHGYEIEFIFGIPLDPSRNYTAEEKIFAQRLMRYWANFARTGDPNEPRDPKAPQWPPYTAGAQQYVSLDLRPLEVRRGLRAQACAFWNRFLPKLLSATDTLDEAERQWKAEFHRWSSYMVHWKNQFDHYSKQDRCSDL
Cytochrome P450 2C9 (Homo sapiens), sequence (P11712 whole entry, looked up): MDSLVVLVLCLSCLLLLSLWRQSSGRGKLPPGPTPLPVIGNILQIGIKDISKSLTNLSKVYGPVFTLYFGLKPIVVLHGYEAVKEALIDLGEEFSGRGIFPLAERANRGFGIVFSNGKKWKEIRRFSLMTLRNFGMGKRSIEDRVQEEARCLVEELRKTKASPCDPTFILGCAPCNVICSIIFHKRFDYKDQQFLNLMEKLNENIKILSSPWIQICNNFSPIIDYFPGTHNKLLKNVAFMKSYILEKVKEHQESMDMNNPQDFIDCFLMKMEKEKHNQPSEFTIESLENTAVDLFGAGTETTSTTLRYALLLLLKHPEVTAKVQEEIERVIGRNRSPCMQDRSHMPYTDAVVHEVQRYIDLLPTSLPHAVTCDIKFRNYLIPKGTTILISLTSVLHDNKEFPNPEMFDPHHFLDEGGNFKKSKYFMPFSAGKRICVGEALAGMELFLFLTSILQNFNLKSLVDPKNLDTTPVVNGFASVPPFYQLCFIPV
Cytochrome P450 2D6 (Homo sapiens), sequence (P10635 whole entry, looked up): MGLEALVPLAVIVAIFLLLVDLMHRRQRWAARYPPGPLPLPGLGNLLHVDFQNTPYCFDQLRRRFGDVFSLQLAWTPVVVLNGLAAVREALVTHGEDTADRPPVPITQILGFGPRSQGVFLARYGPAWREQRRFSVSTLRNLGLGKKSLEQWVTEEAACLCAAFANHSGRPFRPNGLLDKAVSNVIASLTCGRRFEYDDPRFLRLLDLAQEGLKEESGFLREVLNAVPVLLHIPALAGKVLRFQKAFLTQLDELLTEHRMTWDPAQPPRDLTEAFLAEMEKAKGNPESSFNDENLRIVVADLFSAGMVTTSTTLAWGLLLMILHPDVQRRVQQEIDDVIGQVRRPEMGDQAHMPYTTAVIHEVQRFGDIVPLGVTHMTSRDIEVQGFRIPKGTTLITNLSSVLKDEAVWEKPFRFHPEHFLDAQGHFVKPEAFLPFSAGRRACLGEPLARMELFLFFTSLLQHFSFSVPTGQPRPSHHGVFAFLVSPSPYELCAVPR

With `ClC(Cl)C(Cl)(Cl)Cl`, the Potency entry in assay [1], in assay [2], in assay [3], in assay [4], in assay [5] and in assay [6] was “inactive” each time. In addition, the Potency entry in assay [7], in [8], in [9], in [10], in assay [11] and in assay [12] was “inactive” throughout. The Potency result in assay [13] and in [15] was “inactive” each time. Further, in [14], the Potency was 31.1 µM (active).

For `CC(C)C(Br)C(=O)NC(N)=O` (centres undefined), the Potency result in [1], in [2], in assay [3], in assay [4], in assay [5] and in assay [6] was “inactive” each time. Also, the Potency entry in [17], in [18], in assay [7], in assay [8], in assay [9] and in assay [10] was “inactive” each time. In addition, the Potency result in [11], in assay [12], in assay [13], in [14] and in [15] was “inactive” in each case. The max activation in [16] was -0.856%.

Take `S=C=Nc1ccccc1`: the Potency entry in [1], in assay [2], in assay [3], in [4], in [5] and in assay [7] was “inactive” in each case. The Potency result in [8], in [9], in assay [10] and in assay [19] was “inactive” throughout. Besides, the Potency in assay [6] was 63.1 µM (active); in assay [11], 73.3 µM (active); in assay [12], 36.7 µM (active); in [13] it was 65.3 µM (active); in assay [14] it was 32.7 µM (active).

As to `O=[N+]([O-])c1ccc(Cl)c(Cl)c1Cl`, the Potency result in assay [1], in assay [2], in [3], in [4], in assay [5] and in [6] was “inactive” in each case. For the same compound, the Potency entry in assay [7], in assay [8], in [9], in [10], in assay [11] and in assay [13] was “inactive” each time. Further, the Potency result in [19] and in assay [15] was “inactive” in each case. For the same compound, the Potency in assay [12] was 55.6 µM (active); in assay [14] it was 8.8 µM (active).

Regarding `O=S1(=O)OCC2C(CO1)C1(Cl)C(Cl)=C(Cl)C2(Cl)C1(Cl)Cl` (centres undefined), the Potency entry in assay [1], in assay [2], in [4], in assay [5], in [7] and in [8] was “inactive” in each case. Further, the Potency entry in assay [9], in [10] and in assay [11] was “inactive” throughout. Moreover, the Potency in assay [3] was 48.6 µM (active); in [6], 21.7 µM (active); in assay [12] it was 1.59 µM (active); in assay [13] it was 15.9 µM (active); in assay [14], 31.7 µM (active); in assay [19], 17.4 µM (active). Moreover, the Potency in assay [15] is 0.224 µM (active).

Consider `CCCN`, for which the Potency entry in assay [1], in assay [2], in assay [3], in assay [4], in assay [5] and in assay [6] was “inactive” throughout. The Potency entry in assay [7], in assay [8], in assay [9], in [10], in [12] and in assay [13] was “inactive” each time. The Potency result in [19] and in assay [15] was “inactive” throughout.

For `[F][Sn]([c]1ccccc1)([c]1ccccc1)[c]1ccccc1`, the Potency in assay [1] is 0.0863 µM (active); in assay [2], 0.193 µM (active); in assay [3], 0.0433 µM (active); in assay [4], 0.0611 µM (active); in [5] it was 1.22 µM (active); in assay [6], 0.077 µM (active). The Potency is 2.83 µM (active) in assay [11], 3.99 µM (active) in [12], 2 µM (active) in [13] and 3.09 µM (active) in [19]. Besides, the Potency entry in assay [7], in [8], in assay [9], in assay [10] and in assay [14] was “inactive” each time.
